Most compounds without a hit are left out; they make up all but 19% or so of the library.
Pf growth 48h = Primary qHTS for delayed death inhibitors of the malarial parasite plastid, 48 hour incubation | P. falciparum luciferase growth in erythrocytes, 48 h | Potency, µM (doses to about 28.7 µM), usual class: inhibitors | 5.9% of 310,000 active | AID 504832, 2011
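In quantitative HTS format, infected erythrocytes bearing luciferase-reporter parasites were treated for a single generation at 37 C. Luminescence after adding detection reagent served as the growth measure.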
Shiga inhibitor = A qHTS for Small Molecule Inhibitors of Shiga Toxin | Vero cells, Shiga toxin protein synthesis inhibition reporter | inhibition, % at 38.7 µM | 9.2% of 290,000 active | AID 2315, 2010; in the data active = inhibition mostly above about 28%, no sharp cut-off; inactive = mostly below about 43%
AMA1-RON2 inh = qHTS for Inhibitors of AMA1-RON; Towards Development of Antimalarial Drug Lead: Primary Screen; Plasmodium falciparum AMA1 (3D7) - RON2 peptide interaction; AlphaScreen AMA1-biotinylated RON2 peptide binding; Potency, µM (doses to about 58.2 µM), hits mostly inhibitors; 0.2% of 360,000 active; also: nearly all actives have a fitted effect of over 45% in size
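AMA1 (3D7) with his tag at 25 nM final met compounds first, then biotinylated RON2 peptide at 25 nM; detection used donor plus acceptor beads, 10 µg/mL apiece, read by AlphaScreen after 30 min at room temperature.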
Cycloheximide cs = Cycloheximide Counterscreen for Small Molecule Inhibitors of Shiga Toxin; cell reporter, cycloheximide protein synthesis inhibition counterscreen; max response, %; 12% of 300,000 active; in the data active = max response mostly above about 13%, no sharp cut-off; inactive = mostly below about 14%; also: read at 38.3 µM for the half of the compounds with a filed dose
Pf growth 96h = Primary qHTS for delayed death inhibitors of the malarial parasite plastid, 96 hour incubation; Potency, µM (top dose mostly 28.7 µM), most hits filed as inhibitors; AID 504834, 2011; 6.9% of 320,000 active; P. falciparum luciferase reporter growth, 96 h
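P. falciparum expressing integrated firefly luciferase grown in erythrocytes (2% hematocrit, 0.05% parasitemia final) with compounds for 96 hours at 37 C, 5% CO2. Growth inhibition read as loss of luminescence after adding luciferase detection reagent.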
SARS PLP yeast = qHTS of Yeast-based Assay for SARS-CoV PLP | 0.19% of 330,000 active | S. cerevisiae expressing SARS-CoV PLpro, growth rescue | AID 485353, 2010 | Potency, µM (highest dose often 32.9 µM), hits mostly activators; calls by dose curve; also: nearly all actives have a fitted effect of over 55% in size
A number is an active result; . = inactive; ? = inconclusive; / = not tested or not shown; [ ] = another dose, or the depositor's remark. Unless noted, calls follow the shape of the dose curve; as a rule, active = well fitted curve in the direction sought with a large enough effect; inconclusive = small, poorly fitted or top-dose-only effect, or another doubt; inactive = no such curve, though single readings can be large; an effect the other way counts as inactive or inconclusive.

SMILES	Pf growth 48h	Shiga inhibitor	AMA1-RON2 inh	Cycloheximide cs	Pf growth 96h	SARS PLP yeast
COc1ccc(F)cc1C1=CC(=O)C[C@H](c2ccc3c(c2)OCO3)C1	?	/	.	/	?	.
O=C(Oc1ccc(Cl)c2cccnc12)N1CCCCC1	.	.	.	.	.	.
COc1ccccc1N1CCN(S(=O)(=O)c2ccc(Cl)s2)CC1	.	.	.	16	.	.
CCOC(=O)C1CCCN(C(=O)c2ccc3c(c2)N(C)C(=O)/C(=C/c2ccccc2Cl)S3)C1 (configuration not stated)	?	.	.	.	0.41µM	.
O=c1[nH]c2ccccc2n2cnnc12	.	.	.	.	.	.
O=C(Cn1ccnc1[N+](=O)[O-])NCCO	.	/	/	/	.	/
CCOc1ccc(CCNS(=O)(=O)c2ccc3c(c2)oc(=O)n3C)cc1OCC	.	.	.	.	13µM	.
CC(=O)/C(N=Nc1nc2c([nH]1)c(=O)n(C)c(=O)n2C)=C(\C)O	.	.	.	.	.	.
CC1=C(C(=O)N(C(C)C)C(C)C)CC(CC(=O)NC(c2ccccc2)c2ccccc2)C(=O)N1CCCN1CCCC1=O (configuration not stated)	/	/	.	/	/	/
O=Cc1cccc(OC(=O)c2ccc(Cl)cc2Cl)c1	/	.	/	26.3	.	.
CCOC(=O)COc1ncn(-c2ccccc2)n1	/	.	.	.	?	.
Cc1ccc(C(C)C)c(OCCn2ccnc2C)c1	?	/	.	.	11.7µM	.
Cc1c(SCCO)c(=O)[nH]c2cc3c(cc12)OCO3	.	.	.	.	/	.
O=C(NCCc1ccc(F)cc1)C1CCCCC1	.	.	.	24	.	.
Cc1ccc(OCCCCn2ccnc2C)c(C)c1	?	.	.	.	.	.
C/C(=N/NC(=O)c1ccc2c(c1)OCO2)c1ccc(NC(=O)c2ccc(F)cc2)cc1	.	40.1	.	34.3	.	.
CCCCn1c(O)c(N=Nc2ccccn2)c2ccccc21	.	.	.	.	?	.
COC(=O)[C@]1(Cc2ccccc2)N[C@H](CN(C)C(=O)Nc2ccc(Cl)cc2)[C@@H]2C(=O)N(Cc3ccccc3)C(=O)[C@@H]21	/	/	.	/	/	.
Cc1ccc(NC(=O)CSc2n[nH]c(-c3ccncc3)n2)cc1C	12µM	.	.	.	.	.
O=C(/C=C/c1ccc(Cl)c(Cl)c1)Nc1cccnc1	/	/	.	/	/	/
CCCN1CCC(NC(=S)Nc2ccc([N+](=O)[O-])cc2)CC1	3.7µM	.	.	10.2	?	.
CSc1nnc2n(C3CCCCC3)c(=O)c3c4c(sc3n12)CCCC4	.	.	/	.	.	.
COC(=O)Nc1ccc(S(=O)(=O)N2CCCC(C(=O)NC3CCS(=O)(=O)C3)C2)cc1 (configuration not stated)	.	.	.	.	.	.
COc1ccc(CCNC(=O)c2sc3cc(C)ccc3c2Cl)cc1	?	.	.	.	.	.
Cc1cc(C)c(S(=O)(=O)N(C)CC(=O)N2CCCC2)c(C)c1	/	/	.	/	/	/
SMILES	Pf growth 48h	Shiga inhibitor	AMA1-RON2 inh	Cycloheximide cs	Pf growth 96h	SARS PLP yeast
O=C(N/N=C/C=C/c1ccccc1)c1cccs1	.	75.0	.	41.5	.	.
COc1cc(/C=N/NC(=O)CN2CCOCC2)ccc1OCc1ccccc1	.	.	.	.	?	.
CN1c2ccccc2N(C)C1c1ccc2c(c1)OCO2	4.65µM	.	.	.	.	.
CCOC(=O)NC1(NC(C)C)Oc2ccccc2O1	/	.	.	.	.	.
CC(=O)c1sc(N/N=C/c2cccc(O)c2)nc1C	.	49.8	.	39.6	.	.
CCC(CC)NC(=O)/C=C/c1ccccc1Cl	.	69.2	.	35.1	.	.
CC(C)(C)CNC(=O)c1cccc2c1C(=O)c1ccc(-c3cc4ccccc4o3)cc1S2(=O)=O	/	/	.	/	/	.
Cc1coc2cc3oc(=O)c4c(c3cc12)CCC4	.	.	/	.	/	.
O=C(OCc1csc(-c2ccccc2)n1)c1ccccc1O	.	110	.	61	.	.
CCn1c(SCC(=O)c2ccc3c(c2)OCCO3)nnc1-c1ccco1	.	.	.	15	.	.
CCCCc1ccc(N/C(N)=N/c2nc(C)cc(C)n2)cc1	?	.	.	.	4.15µM	.
O=C(CSc1nnc(SCc2ccccc2)s1)N/N=C/C=C/c1ccccc1[N+](=O)[O-]	.	.	.[2.32 µM]	.	.	.
O=C(C1CCCCC1)N1CCC(c2nc3ccccc3[nH]2)CC1	.	.	.	.	9.3µM	.
O=S(=O)(NC1CCN(Cc2ccccc2)CC1)c1ccc(F)c(F)c1	/	/	.	/	/	/
CC(=O)c1sc(N/N=C\c2ccc(N(C)C)cc2)nc1C	.	/	.	31.0	?	.
Cc1coc2c1C(=O)C(=O)c1c-2ccc2c(C)cccc12	?	35.4	?	18.1	?	.
CCCCN(CC)S(=O)(=O)c1ccc2c(c1)CCCN2C(C)=O	?	.	.	.	13µM	.
CC(Cn1cncn1)NC(=O)c1cc(COc2cccc(C(F)(F)F)c2)on1 (configuration not stated)	.	.	.	.	.	.
c1ccc(-c2ccc(-c3ccccn3)s2)nc1	.	132	.	45	.	.
O=C(/C=C/c1ccccc1Cl)Nc1cccnc1	.	79.8	.	60.4	.	.
O=C(NC(=S)NCc1cccnc1)c1cc(Br)ccc1Cl	?	.	.	.	?	.
CC(=O)Nc1ccc(NC(=O)CN(c2ccc(F)cc2)S(=O)(=O)c2ccc3c(c2)OCCO3)cc1	/	.	.	.	8.3µM	.
CCC(=O)Nc1ccccc1Sc1ncnc2scc(-c3ccccc3)c12	13µM	.	.	.	4.7µM	.
